Source: PubChem BioAssay (several laboratories)
Compounds with a hit are over-represented: about 2.1% of the library has one in this group of screens.
ADAM17 inh = inhibits human ADAM17; recombinant ADAM17, EDANS/DABCYL FRET peptide cleavage; P78536; inhibition, % at 6.95 µM; 0.83% of 370,000 active;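 active = inhibition above the mean of compounds lying between control limits plus 3 SD, set per campaign, cut at about 8.5% in these data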;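 also: 0% = DMSO-only wells as the low control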
PLC-gamma1 inh = PLC-gamma1 (human) inhibition, primary screen | P19174 | purified PLC-gamma1, fluorogenic substrate, fluorescence | inhibition, % at 12.2 µM | 0.84% of 370,000 active; in the data active = inhibition above about 9.5%
PLC-beta3 inh = blocks human PLC-beta3 enzyme activity; Purified PLC-beta3, fluorogenic substrate, fluorescence; inhibition, % at 12.2 µM; 0.18% of 370,000 active; AID 720704; in the data active = inhibition above about 11%;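 also: 0% = median of compound wells on plate and 100% = full blocker control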
ADAM10 inh = ADAM10 inhibition, QFRET primary screen. O14672. 0.62% of 370,000 active. AID 720582. inhibition, % at 7 µM. recombinant ADAM10, EDANS/DABCYL FRET peptide cleavage, 3 h;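 active = inhibition above a per-campaign cutoff equal to the mean of compounds falling between control-based bounds plus 3 SD, cut at about 20% in these data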;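 also: 0% = DMSO wells while the 100% control is not disclosed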
Target sequence (O14672 214-748 limits assumed): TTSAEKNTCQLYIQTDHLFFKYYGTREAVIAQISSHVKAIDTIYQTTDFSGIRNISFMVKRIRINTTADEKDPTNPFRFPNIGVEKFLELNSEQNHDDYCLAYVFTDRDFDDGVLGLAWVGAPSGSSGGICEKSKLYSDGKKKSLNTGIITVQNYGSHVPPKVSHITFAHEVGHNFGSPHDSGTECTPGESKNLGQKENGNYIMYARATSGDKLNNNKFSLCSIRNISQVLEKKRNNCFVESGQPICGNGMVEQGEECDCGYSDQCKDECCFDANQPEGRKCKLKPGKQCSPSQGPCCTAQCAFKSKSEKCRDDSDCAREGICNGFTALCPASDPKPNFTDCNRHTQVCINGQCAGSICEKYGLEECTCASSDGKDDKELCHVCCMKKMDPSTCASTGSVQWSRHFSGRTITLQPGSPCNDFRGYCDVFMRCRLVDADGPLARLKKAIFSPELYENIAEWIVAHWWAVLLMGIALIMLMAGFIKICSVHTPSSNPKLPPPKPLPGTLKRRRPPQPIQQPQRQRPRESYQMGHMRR
Rce1 inh = blocks yeast Ras-converting enzyme; Q03530; calls only; yeast membranes, quenched prenylated peptide cleavage fluorescence; 0.27% of 290,000 active;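 active = fall in fluorescence gain of 50% or more versus controls, with final raw signal at or below 3038400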;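 also: plate controls were neutral control wells for no effect and wells lacking membranes for full effect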
* = called active by the depositor; i = inactive; . = no result given; + = active, no number; ! = not active in a repeat.

SMILES	ADAM17 inh	PLC-gamma1 inh	PLC-beta3 inh	ADAM10 inh	Rce1 inh
CCCCOc1ccc(C(=O)NN2C(=O)NC3(CCCCC3)C2=O)cc1OC	-4	-1	-4	-8	i
Cc1ccc(S(=O)(=O)N2CCN(CC(=O)NC3CCCc4ccccc43)CC2)c(C)c1 (configuration not stated)	2	3	1	2	i
O=C(c1cc2c(ccc3ccccc32)oc1=O)N1CCCC1	i	i	i	i	i
O=C(Cc1cccs1)Nc1cccc(C(=O)Nc2ccco2)c1	5	7	13*	9	.
COc1ccc(CN(C)CCc2ccccn2)cc1OC	3	11*	13*	-3	i
COc1ccc(-c2cc(C(F)(F)F)nc(SCC(=O)N(C)Cc3cn(C)nc3C)n2)cc1OC	-113	i	i	-345	+
O=C1C2C3CC(C(Br)C3Br)C2C(=O)N1c1nccs1 (configuration not stated)	0	9	4	10	i
COc1cc2cnc(-c3ccccc3)c(C(=O)c3ccc(F)cc3)c2cc1OC	1	0	-3	6	.
Cc1nn(CCC(=O)O)c2nc(-c3cccnc3)cc(C(F)(F)F)c12	-36	-37	-50	-108	+
Cc1ccc(-c2nc(Nc3ccc(N4CCOCC4)cc3)c3ccccc3n2)cc1	2	-16	-28	2	+
Cc1ccc(-c2nn(-c3ccccc3)cc2C(=O)Nc2cccc(S(=O)(=O)NC3=NCCC3)c2)cc1	5	-2	1	16	.
COc1ccc(NC(=O)c2cc([N+](=O)[O-])ccc2N2CCCC2)cc1S(N)(=O)=O	2	0	-2	1	.
NC(N)=NC(=O)c1nc(Cl)c(N)nc1N	-141	-47	-48	-456	+!
COc1ccc(-n2nc(C(=O)NCC(=O)N3CCN(Cc4ccccc4)CC3)c3ccccc3c2=O)cc1	1	-84	-129	0	+
CCCCOCCCNC(=O)C[C@@H]1C[C@@]2(C(=O)OC)CCCCC=C2N(Cc2ccc(Cl)cc2Cl)C1=O	0	2	-4	1	.
CC1=NN(c2ccccc2)C(=O)/C1=C/c1ccc(Cl)cc1	4	16*	3	25*	i
C[C@H]1CN([C@@H](C)CO)C(=O)c2cccc(NC(=O)Nc3ccc(C(F)(F)F)cc3)c2O[C@@H]1CN(C)S(=O)(=O)c1ccc(Cl)cc1	9.2*	6	-1	24*	.
Cc1cccc(Nc2nc(N)c([N+](=O)[O-])c(N3CCCC(C)C3)n2)c1 (configuration not stated)	9.0*	5	7	17	i
COC(=O)Cn1c(CCC(=O)O)ccc1-c1ccccc1	-225	-91	-108	i	+
Cn1c(=O)n(Cc2ccccc2)c(=O)c2c1nc1n2CCCN1Cc1ccccc1	1	11*	0	-2	i
CN(C)c1ccc(/C=N/NC(=O)CNC(=O)/C=C/c2ccccc2)cc1	-28	-13	-23	-106	i
Cc1ccc(NC(=O)CN(C)C(=O)CSc2nccn2C)cc1	3	14*	7	5	.
Nc1ccc(C(=O)N/N=C/c2cccc(Oc3ccccc3)c2)cc1	2	-73	-94	-5	i
CC(NC(=O)/C(C#N)=C/c1ccc(Cl)c([N+](=O)[O-])c1)c1ccccc1 (configuration not stated)	-4	0	1	-1	+
Cc1ccc(C)c(NC(=O)CN(C)C(=O)c2cc(C3CC3)nn2-c2ccccc2)c1	2	-1	-6	-3	.
SMILES	ADAM17 inh	PLC-gamma1 inh	PLC-beta3 inh	ADAM10 inh	Rce1 inh
O=C(CNc1cc(S(=O)(=O)N2CCCC2)ccc1OCC(F)(F)F)Nc1cc(Cl)cc(Cl)c1	.	.	.	.	i
O=C1C=CC(=Nc2ccc3c(c2)C(=O)c2ccccc2-3)O1	12*	4	0	11	.
C=CCn1c(SCc2ccc(C#N)cc2)nnc1-c1ccc(C)cc1	0	5	-4	0	+
Cn1cc(P(=S)(N2CCOCC2)N2CCOCC2)cc1P(=O)(N1CCOCC1)N1CCOCC1	1	18*	-4	2	i
COCCN(Cc1ccc(OC)cc1)c1c(C)nc2ccc(C(=O)NCCc3c[nH]c4ccccc34)cn12	2	-1	-4	-12	.
Cc1nn(-c2ccccc2)c2nc(N)c(C(N)=O)cc12	-264	-388	-488	i	+
Fc1ccc2nncc(SCc3ccccc3Cl)c2c1	4	-3	-9	2	.
CC1=NN(c2ccccc2)C(=O)/C1=C\c1ccc(Br)s1	2	1	5	6	+
CS(=O)(=O)c1ccc(C(=O)OCC(=O)N(CCc2ccccc2)Cc2ccccc2)cc1	.	.	.	.	+
COc1cccc(CN2CCC2(C)C(=O)Nc2ccc3c(c2)OCO3)c1F (configuration not stated)	9	5	-1	12	.
CCCC(=O)Nc1ccc2c(c1)c1ccccc1n2CC	-2	-2	-2	-21	i
CCCCC[n+]1cccc2c3ccccc3ccc21	-347	-210	-228	i	+
OCc1ccccc1-c1cnc2cccnn12	i	i	i	i	.
CC(C)(C)NC(=O)NC(=O)CN1CCN(C(c2ccccc2)c2ccccc2)CC1	0	1	-1	3	i
CCNc1nc(C)c(CN(C(C)=O)c2ccccc2)nc1C#N	i	i	i	i	+
Nc1nc(-c2ccco2)nn1C(=O)c1ccccc1	-5	-1	2	-16	i
COC(=O)[C@]12C[C@H](CC(=O)N3CCCCC3)C(=O)N(Cc3ccc(Cl)cc3Cl)C1=C[C@H](C(C)C)O[C@@H]2C1CC1	-1	-3	-1	2	.
COc1ccccc1-c1cc(C(=O)O)c2c(=O)n(C)c(=O)n(Cc3ccccc3)c2n1	-118	-222	-312	-335	+
Cc1cc(C)c2sc(NNC(=O)c3ccc(S(=O)(=O)N4CCc5ccccc5C4)cc3)nc2c1	11*	-59	-64	11	i
O=C1CC(c2ccccc2)c2cccc(F)c21 (configuration not stated)	-1	2	2	5	i
CC(NC(=O)C(=O)NN=C1CCCCCCCCCCC1)c1ccccc1 (configuration not stated)	4	1	4	7	i
C[C@H](CO)N1C[C@H](C)[C@@H](CN(C)C(=O)Nc2ccc3c(c2)OCO3)Oc2c(NC(=O)Nc3ccc(C(F)(F)F)cc3)cccc2C1=O	9.4*	-13	-15	11	.
O=C(COc1ccc(Br)cc1CO)Nc1ccccc1	2	0	0	2	i
CC(C)NC(=O)c1cc(C2CCCCN2S(=O)(=O)c2ccc(C#N)cc2)on1 (configuration not stated)	-6	1	-2	-8	.
COC(=O)[C@]12C[C@H](CC(=O)N3CCSCC3)C(=O)N(Cc3ccc4c(c3)OCO4)C1=C[C@H](COCc1ccccc1)O[C@@H]2C	2	0	4	6	.
